SMILES strings stand for the structures. Values joined by “and” are separate entries in the source; they are usually repeats but may differ in a detail not shown here. Identical values can stand only once. Records with an inconclusive call do not appear. Active and inactive are the calls of the source. How the source made its calls, unless noted: active means hit-call score of the fitted dose curve at least 0.9, where 1 is the maximum; inconclusive means response in the unintended direction; inactive means score below 0.9.

This is an account of results in PubChem BioAssay (EPA / NIEHS).

Assay [1] is described as follows: BSK_4H_Eotaxin3: BioMAP Diversity Plus: 4H Assay for Eotaxin 3 Biomarker Activity (AID 2283000; active means hit-call score of the fitted dose curve at least 0.9, where 1 is the maximum; inactive means score below 0.9;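 on outcome: CCL26 protein level quantified by ELISA in parallel with SRB cytotoxicity check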). The settings on record: primary human endothelial cells (HUVEC); actives raise or lower the signal. The essentials: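 Eotaxin-3 (CCL26) levels were measured by ELISA in HUVEC primary cultures 24 h post-dosing. Gain or loss of signal was fitted in both directions, with DMSO serving as baseline and negative control.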

Assay [2] can be described thus: BSK_3C_Proliferation: Cell Proliferation Assessment in the BioMAP Diversity Plus: 3C Assay (AID 2283006; active means hit-call score of the fitted dose curve at least 0.9, where 1 is the maximum; inactive means score below 0.9;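 on AC50: potency may reflect either rise or fall in cell number versus DMSO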). The settings on record: primary human endothelial cells (HUVEC). The essentials: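 Read-out is total protein by SRB absorbance at 560 nm, taken as a proxy for relative cell number. Primary human umbilical vein endothelium cultured below confluence was dosed for 48 h, TCA-fixed and SRB-stained; curves were fitted bidirectionally versus DMSO.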

The target of assay [3] is Peroxisome proliferator-activated receptor gamma (Homo sapiens) (UniProt P37231). Put plainly: ATG_PPARg_TRANS: Attagene TRANS-FACTORIAL HepG2 Assay for human Peroxisome Proliferator-activated Receptor-gamma (PPARg) (AID 2283007). The essentials:
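Human hepatoma HepG2, transient MRTU transfection, 24 h treatment. mRNA reporter signal by RT-PCR plus capillary electrophoresis, fluorescence detection; fitted for increase over DMSO negative control.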

Assay [4] addresses Nuclear receptor subfamily 1 group I member 2 (Homo sapiens) (UniProt O75469). Put plainly: ATG_PXR_TRANS: Attagene TRANS-FACTORIAL HepG2 Assay for human Pregnane X Receptor (PXR) (AID 2283008). In a few lines: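 Fluorescence intensity of FAM-labelled, HpaI-digested reporter amplicons, separated by capillary electrophoresis, quantifies induction. HepG2 cells with PXR-Gal4 trans-reporter system were exposed 24 h; DMSO defines baseline.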

The target in assay [5] is human Peroxisome Proliferator-activated Receptor alpha (PPARa), PPARA (gene 5465) (UniProt Q07869). As to the kind of experiment: ATG_PPARa_TRANS: Attagene TRANS-FACTORIAL HepG2 Assay for human Peroxisome Proliferator-activated Receptor alpha (PPARa) (AID 2283001).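 On AC50: potency for gain of reporter signal over DMSO so agonist or activator.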 In a few lines:
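Read-out is fluorescence of reporter cDNA fragments resolved by capillary electrophoresis after RT-PCR. Human HepG2 liver cells carried transfected PPARa-Gal4 chimera and GAL4-UAS reporter units, treated 24 h; activity scored as increase over DMSO.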

Assay [6] deals with human Retinoic Acid Receptor gamma (RARg), RARG (gene 5916) (UniProt P13631). Put plainly: ATG_RARg_TRANS: Attagene TRANS-FACTORIAL HepG2 Assay for human Retinoic Acid Receptor gamma (RARg) (AID 2283009). The essentials: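 Transient transfection of HepG2 with multi-reporter constructs, then 24 h chemical treatment. Total RNA isolated, reverse-transcribed, PCR-amplified, fluorescently labelled and resolved by capillary electrophoresis; activity scored as mRNA induction versus DMSO.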

Assay [7] deals with human Retinoic Acid Receptor beta (RARb), RARB (gene 5915) (UniProt P10826). As to the kind of experiment: ATG_RARb_TRANS: Attagene TRANS-FACTORIAL HepG2 Assay for human Retinoic Acid Receptor beta (AID 2283004). The essentials: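 HepG2 cells were transiently transfected with GAL4-UAS reporter units that report activity of exogenous chimeric NR-Gal4 proteins, then exposed to compound for 24 h. Reporter mRNA was quantified by RT-PCR with capillary electrophoresis fluorescence, as gain of signal over DMSO.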

Assay [8] has as its target Retinoic acid receptor alpha (Homo sapiens) (UniProt P10276). As to the kind of experiment: ATG_RARa_TRANS: Attagene TRANS-FACTORIAL HepG2 Assay for human Retinoic Acid Receptor alpha (RARa) (AID 2283005). In a few lines:
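Reporter transcripts, measured by RT-PCR with fluorescent labeling and capillary electrophoresis after 24 h dosing, reflect activity of an exogenous human RARa–GAL4 fusion in transiently transfected HepG2. Fitted for increase relative to DMSO.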

In assay [9] the target is human Peroxisome Proliferator-activated Receptor delta (PPARd), PPARD (gene 5467) (UniProt Q03181). As to the kind of experiment: ATG_PPARd_TRANS: Attagene TRANS-FACTORIAL HepG2 Assay for human Peroxisome Proliferator-activated Receptor delta (PPARd) (AID 2283002). The essentials: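 Cell-based TRANS reporter: HepG2, transient MRTU transfection, 24 h exposure. Readout = reporter mRNA (RT-PCR/CE, 6-FAM). Gain-of-signal fit vs DMSO control.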

Read-out in assay [10]: Intercellular Adhesion Molecule 1 (ICAM1), ICAM1 (gene 3383)
Put plainly: BSK_3C_ICAM1: BioMAP Diversity Plus: 3C Assay for Intercellular Adhesion Molecule 1 (ICAM1) Biomarker Activity (AID 2283003; active means hit-call score of the fitted dose curve at least 0.9, where 1 is the maximum; inactive means score below 0.9). The conditions noted are these: primary human endothelial cells (HUVEC); actives raise or lower the signal. The essentials:
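ICAM-1 levels measured by ELISA after HUVEC cultures in the 3C system had been dosed for 24 h. Gain or loss of signal relative to DMSO was fitted in both directions.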

human Retinoic Acid Receptor gamma (RARg), RARG (gene 5916), sequence (P13631 whole entry, looked up): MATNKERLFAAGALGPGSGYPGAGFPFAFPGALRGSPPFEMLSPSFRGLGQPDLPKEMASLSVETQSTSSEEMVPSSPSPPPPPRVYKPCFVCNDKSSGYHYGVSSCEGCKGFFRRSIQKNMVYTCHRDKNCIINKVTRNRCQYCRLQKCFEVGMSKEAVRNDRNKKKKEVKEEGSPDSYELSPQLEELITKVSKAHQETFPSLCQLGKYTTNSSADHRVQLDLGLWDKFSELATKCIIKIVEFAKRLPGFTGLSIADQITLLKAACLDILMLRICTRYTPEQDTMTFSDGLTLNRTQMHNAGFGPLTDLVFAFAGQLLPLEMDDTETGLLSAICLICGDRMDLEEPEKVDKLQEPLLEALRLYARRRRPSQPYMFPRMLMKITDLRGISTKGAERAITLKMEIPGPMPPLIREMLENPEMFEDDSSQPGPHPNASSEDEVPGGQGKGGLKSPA
human Retinoic Acid Receptor beta (RARb), RARB (gene 5915), sequence (P10826 whole entry, looked up, the tested form may be a part): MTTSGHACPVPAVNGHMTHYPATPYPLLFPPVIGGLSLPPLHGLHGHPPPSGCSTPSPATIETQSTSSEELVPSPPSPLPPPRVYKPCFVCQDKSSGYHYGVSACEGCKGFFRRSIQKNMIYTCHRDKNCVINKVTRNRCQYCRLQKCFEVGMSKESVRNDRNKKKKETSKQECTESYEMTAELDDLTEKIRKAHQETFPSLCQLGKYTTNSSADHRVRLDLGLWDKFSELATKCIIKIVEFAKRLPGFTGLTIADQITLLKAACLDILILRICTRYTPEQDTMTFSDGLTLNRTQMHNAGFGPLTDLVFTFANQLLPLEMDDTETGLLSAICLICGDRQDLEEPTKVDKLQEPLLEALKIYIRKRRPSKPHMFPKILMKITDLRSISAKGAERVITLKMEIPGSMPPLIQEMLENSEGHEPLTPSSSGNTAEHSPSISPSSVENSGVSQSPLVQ
human Peroxisome Proliferator-activated Receptor alpha (PPARa), PPARA (gene 5465), sequence (Q07869 whole entry, looked up, the tested form may be a part): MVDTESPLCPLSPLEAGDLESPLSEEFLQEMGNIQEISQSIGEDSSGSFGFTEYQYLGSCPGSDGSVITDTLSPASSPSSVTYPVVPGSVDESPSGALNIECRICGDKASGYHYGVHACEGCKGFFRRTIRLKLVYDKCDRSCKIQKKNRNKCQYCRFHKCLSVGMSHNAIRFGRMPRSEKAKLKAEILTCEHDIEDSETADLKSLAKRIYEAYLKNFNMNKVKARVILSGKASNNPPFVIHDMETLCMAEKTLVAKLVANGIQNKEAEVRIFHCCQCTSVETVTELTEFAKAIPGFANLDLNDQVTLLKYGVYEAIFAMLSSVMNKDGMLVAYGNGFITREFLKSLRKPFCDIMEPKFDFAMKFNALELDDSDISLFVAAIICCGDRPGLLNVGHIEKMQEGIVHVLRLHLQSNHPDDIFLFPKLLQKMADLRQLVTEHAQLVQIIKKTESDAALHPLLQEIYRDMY
Peroxisome proliferator-activated receptor gamma (Homo sapiens), sequence (P37231 whole entry, looked up): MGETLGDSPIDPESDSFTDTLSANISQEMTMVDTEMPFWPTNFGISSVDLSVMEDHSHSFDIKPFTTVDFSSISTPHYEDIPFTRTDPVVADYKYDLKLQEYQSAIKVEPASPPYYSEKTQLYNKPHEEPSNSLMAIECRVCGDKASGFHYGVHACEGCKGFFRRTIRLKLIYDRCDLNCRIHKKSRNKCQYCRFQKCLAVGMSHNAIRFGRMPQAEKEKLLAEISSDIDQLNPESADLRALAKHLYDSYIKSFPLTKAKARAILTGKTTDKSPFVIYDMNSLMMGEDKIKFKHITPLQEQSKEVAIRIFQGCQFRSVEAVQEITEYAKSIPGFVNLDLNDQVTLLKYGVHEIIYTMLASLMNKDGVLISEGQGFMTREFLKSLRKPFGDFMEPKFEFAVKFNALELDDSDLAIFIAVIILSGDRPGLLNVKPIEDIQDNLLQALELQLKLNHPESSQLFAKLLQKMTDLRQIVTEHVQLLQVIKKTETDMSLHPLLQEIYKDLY
Retinoic acid receptor alpha (Homo sapiens), sequence (P10276 whole entry, looked up, the tested form may be a part): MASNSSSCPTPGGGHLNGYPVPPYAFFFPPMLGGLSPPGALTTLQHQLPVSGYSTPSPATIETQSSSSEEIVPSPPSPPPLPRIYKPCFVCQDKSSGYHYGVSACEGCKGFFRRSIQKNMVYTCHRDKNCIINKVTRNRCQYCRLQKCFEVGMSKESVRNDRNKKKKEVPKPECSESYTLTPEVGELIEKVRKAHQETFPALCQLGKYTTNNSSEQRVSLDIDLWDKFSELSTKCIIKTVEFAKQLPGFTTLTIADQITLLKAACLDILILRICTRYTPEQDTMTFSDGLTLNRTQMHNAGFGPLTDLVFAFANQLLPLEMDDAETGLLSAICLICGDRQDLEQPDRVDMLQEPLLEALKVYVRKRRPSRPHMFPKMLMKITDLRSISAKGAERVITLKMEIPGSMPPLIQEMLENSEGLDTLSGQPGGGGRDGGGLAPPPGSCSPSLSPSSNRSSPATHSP
human Peroxisome Proliferator-activated Receptor delta (PPARd), PPARD (gene 5467), sequence (Q03181 whole entry, looked up): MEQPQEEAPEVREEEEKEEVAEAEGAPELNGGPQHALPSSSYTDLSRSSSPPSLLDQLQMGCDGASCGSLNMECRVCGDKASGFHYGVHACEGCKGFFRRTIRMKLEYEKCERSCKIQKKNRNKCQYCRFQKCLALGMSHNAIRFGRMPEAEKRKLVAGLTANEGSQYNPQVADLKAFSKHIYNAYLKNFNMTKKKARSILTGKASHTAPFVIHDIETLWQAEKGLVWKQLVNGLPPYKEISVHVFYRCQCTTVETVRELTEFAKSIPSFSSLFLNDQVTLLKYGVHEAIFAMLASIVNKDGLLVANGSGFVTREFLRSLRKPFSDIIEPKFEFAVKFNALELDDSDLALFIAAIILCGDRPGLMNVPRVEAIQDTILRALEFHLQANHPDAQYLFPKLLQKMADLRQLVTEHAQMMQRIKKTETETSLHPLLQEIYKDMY
Nuclear receptor subfamily 1 group I member 2 (Homo sapiens), sequence (O75469 whole entry, looked up, the tested form may be a part): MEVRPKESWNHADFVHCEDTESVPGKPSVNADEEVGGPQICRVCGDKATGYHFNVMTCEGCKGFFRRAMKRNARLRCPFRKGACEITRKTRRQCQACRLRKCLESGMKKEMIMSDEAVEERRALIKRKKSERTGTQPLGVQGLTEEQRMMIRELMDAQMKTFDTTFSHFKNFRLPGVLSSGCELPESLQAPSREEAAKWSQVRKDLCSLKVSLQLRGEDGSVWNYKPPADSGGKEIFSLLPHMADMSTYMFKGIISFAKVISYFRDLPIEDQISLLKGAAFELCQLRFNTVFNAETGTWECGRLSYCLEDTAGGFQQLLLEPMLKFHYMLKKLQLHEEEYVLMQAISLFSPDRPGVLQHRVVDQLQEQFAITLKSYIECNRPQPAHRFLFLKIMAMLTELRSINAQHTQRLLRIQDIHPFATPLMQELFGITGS

On to `O=C(O)C(F)(F)C(F)(F)C(F)(F)C(F)(F)C(=O)O`, for which the outcome in assay [1], in assay [2], in assay [3] and in assay [4] was inactive.

In general, AC50 refers to the concentration at which the activity in the assay is half-maximal. On to `COc1ccc(C(=O)/C(Br)=C\C(=O)O)cc1`, for which the AC50 in assay [1] was 8.38 µM (active) and 20 µM (active); in [2], 6.82 µM (active) and 20 µM (active); in [4] it was 6.78 µM (active). For the same molecule, the outcome in assay [5] and in assay [6] was inactive.

Regarding `Nc1ccc(C(=O)O)cc1`, the result in assay [1], in assay [7], in assay [8], in [2] and in [6] was inactive.

For `COC(OC)(C(=O)c1ccccc1)c1ccccc1`, the outcome in assay [1], in assay [9], in [2], in assay [3] and in assay [6] was inactive. Besides, the AC50 in assay [4] is 0.52 µM (active).

Consider `CCOC(=O)[C@H](O)[C@@H](O)C(=O)OCC`, for which the outcome in assay [5], in [9], in assay [7], in assay [8] and in [3] was inactive. For the same molecule, the AC50 in assay [4] was 68.2 µM (active).

Consider `CCc1cccc(C)c1N(C(=O)CS(=O)(=O)O)C(C)COC` (stereo not drawn), for which the result in [1], in [9], in assay [8], in assay [2], in [3] and in [6] was inactive. Moreover, the AC50 in assay [4] is 27.6 µM (active).

In the case of `CCCCCC1=CCCC1=O`, the outcome in assay [1], in assay [5] and in [2] was inactive. Besides, the values for the AC50 in assay [3] and in assay [4] were 35.4 µM (active) and 11.4 µM (active), respectively.

Turning to `Cc1ccc([N+](=O)[O-])cc1N`, the outcome in [1], in [5], in assay [2], in assay [3] and in assay [4] was inactive.

As to `C1CNCCN1`, the outcome in assay [1], in [2], in assay [4] and in assay [6] was inactive.

With `COc1ccc(C(=O)c2ccccc2)c(O)c1`, the AC50 was 20 µM (active) in [1], 33.1 µM (active) in [3] and 27.3 µM (active) in assay [4]. The outcome in assay [9] and in [2] was inactive.

Take `O=C(O)CCC(=O)O`: the result in assay [5] was inactive.

As to `CCCCCCCCC(CO)CCCCCC` (stereo not drawn), the AC50 in assay [1] was 5.35 µM (active). In addition, the result in [10], in assay [2], in assay [3] and in assay [4] was inactive.

Consider `C=C[C@@]1(C)CC(=O)[C@]2(O)[C@@]3(C)[C@@H](O)CCC(C)(C)[C@@H]3[C@H](O)[C@H](OC(C)=O)[C@@]2(C)O1`, for which the AC50 in assay [5] was 3.28 µM (active); in assay [3], 3.2 µM (active). In addition, the call in [9], in [7] and in assay [8] was inactive.

Turning to `C=CCCCCCCCCC=O`, the outcome in assay [1], in [5], in [2] and in assay [4] was inactive. In addition, the AC50 in assay [3] is 61.7 µM (active).

As for `CCC(C)C(=O)OC` (stereo not drawn), the call in [5], in [9], in assay [7], in assay [8], in assay [3] and in assay [4] was inactive.

In the case of `O=C(Oc1ccccc1)c1ccccc1C(=O)Oc1ccccc1`, the outcome in assay [1], in assay [5], in assay [2] and in assay [4] was inactive. The AC50 in assay [3] was 47.6 µM (active).

Take `CC(C)C(=O)OCCc1ccccc1`: the outcome in [1], in assay [9], in assay [7], in assay [2], in [4] and in [6] was inactive.

For the molecule `C=CC(=O)NC(C)(C)C`, the result in [1], in assay [5], in [2] and in [4] was inactive.

`CC(C)COC(=O)CC(C(=O)OCC(C)C)S(=O)(=O)O` (stereo not drawn): the result in assay [5], in assay [9], in assay [7] and in [8] was inactive. Further, the AC50 in assay [3] was 66.8 µM (active); in assay [4], 36.2 µM (active).

`Cc1ccccc1CCO`: the outcome in [5] and in assay [9] was inactive.

On to `CC1=CC(C)C(C=O)CC1` (stereo not drawn), for which the molecule was classed as inactive in [5], in assay [9], in assay [7], in assay [8] and in assay [3]. Moreover, the AC50 in assay [4] is 27.8 µM (active).

`O=C(O)C1CCC(C(=O)O)CC1` (stereo not drawn): in assay [5], the outcome was inactive.

In the case of `CCCCC1C(=O)N(c2ccccc2)N(c2ccccc2)C1=O`, the outcome in assay [1], in assay [10], in assay [7], in assay [2] and in assay [6] was inactive. In addition, the AC50 in assay [3] was 22.6 µM (active); in [4], 1.01 µM (active).

On to `O=C1CCCCCCCCCCCN1`, for which the result in assay [1], in [9], in [10], in assay [2] and in [6] was inactive. Also, the half-maximal activity concentration (AC50) in [4] is 5.31 µM (active).

In the case of `C[N+](C)(C)CCCNS(=O)(=O)C(F)(F)C(F)(F)C(F)(F)C(F)(F)C(F)(F)C(F)(F)C(F)(F)C(F)(F)F`, the AC50 in assay [1] is 39 µM (active) and 45.1 µM (active); in [2], 43.4 µM (active) and 42.7 µM (active). Further, the outcome in [5], in assay [3], in assay [4] and in assay [6] was inactive.

Consider `CC=C(C)C=CC=C(C)C`, for which the AC50 in assay [1] was 20 µM (active); in assay [2], 22.1 µM (active); in assay [3], 27.8 µM (active); in assay [4], 6.05 µM (active). In addition, the outcome in [10] and in [6] was inactive.

Take `CC(=O)OC1CCCCC1C(C)(C)C` (stereo not drawn): the molecule was called inactive in assay [5], in [9], in [7], in assay [8], in assay [3] and in assay [4]. Further, the outcome in assay [6] was inactive.

Turning to `CCOC(=O)C1=NOC(c2ccccc2)(c2ccccc2)C1`, the result in [1], in [10] and in assay [4] was inactive. Besides, the AC50 in assay [2] was 28.4 µM (active); in [3], 100 µM (active).

On to `CCOB(OCC)OCC`, for which the result in assay [5], in [9], in [7], in assay [8] and in [3] was inactive.

With `Nc1ccc(Cl)c(N)c1`, the call in assay [5], in assay [9], in assay [7], in [8], in assay [3] and in [4] was inactive. Further, in [6], the call was inactive.

For the molecule `Cc1c(O)cccc1O`, the result in assay [1], in assay [2], in assay [3] and in [4] was inactive.

As to `CC(C)CCCCCOC(=O)CS`, the result in assay [1], in assay [5], in assay [2] and in [4] was inactive. In addition, in [3], the AC50 was 19.5 µM (active).

Take `O=C(O)c1ccc2c(c1)C(=O)OC2=O`: the outcome in assay [5] was inactive.
